Source: PubChem BioAssay AID1159580 (chemical genetic matrix, 2015)
Among all 5,500 compounds or so, about 2,000 (36%) were called active. Inconclusive results (about 18%) are left out. No stated cut-off is given here; in the data, active means normalized growth mostly below about 0.91 (no sharp cut-off); inconclusive means no clear call, values can overlap the other calls; inactive means mostly above about 0.92. The list shows a part of the results.

Experiment: chemical genetic growth profiling, strain panel (AID 1159580);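 further: tested at 20 µM; growth read once vehicle control cultures reached saturation at 30 °C; 1 = growth at the plate median or of vehicle wells; lower values mean less growth of the strain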
Details: growth OD

Measured: normalized growth

COc1ccccc1CC(=O)NC1CCN(Cc2ccccc2)CC1
inactive: S. cerevisiae deletion strains, locus YAL013W, strain DEP1, hits give low values 1.01 | S. cerevisiae deletion strains, locus YBR229C, strain ROT2, hits give low values 1 | S. cerevisiae deletion strains, locus YDL101C, strain DUN1, hits give low values 1.01 | S. cerevisiae deletion strains, locus YDL134C, strain PPH21, hits give low values 1.02 | S. cerevisiae deletion strains, locus YDR150W, strain NUM1, hits give low values 0.993 | S. cerevisiae deletion strains, locus YEL061C, strain CIN8, hits give low values 1.02 | S. cerevisiae deletion strains, locus YGR078C, strain PAC10, hits give low values 1.01 | S. cerevisiae deletion strains, locus YGR229C, strain SMI1, hits give low values 1.02 | S. cerevisiae deletion strains, locus YHR030C, strain SLT2, hits give low values 0.943 | S. cerevisiae deletion strains, locus YHR087W, strain rtc3, hits give low values 0.998 | S. cerevisiae deletion strains, locus YJR043C, strain POL32, hits give low values 1.01 | S. cerevisiae deletion strains, locus YJR075W, strain HOC1, hits give low values 1.02 | S. cerevisiae deletion strains, locus YKL190W, strain CNB1, hits give low values 1.01 | S. cerevisiae deletion strains, locus YLR039C, strain RIC1, hits give low values 0.947 | S. cerevisiae deletion strains, locus YLR058C, strain SHM2 (second series), hits give low values 1.01 | S. cerevisiae deletion strains, locus YLR085C, strain ARP6, hits give low values 1.04 | S. cerevisiae deletion strains, locus YLR262C, strain YPT6, hits give low values 0.826 | S. cerevisiae deletion strains, locus YML094W, strain GIM5, hits give low values 0.991 | S. cerevisiae deletion strains, locus YMR219W, strain ESC1, hits give low values 1.01 | S. cerevisiae deletion strains, locus YMR263W, strain SAP30, hits give low values 1.02 | S. cerevisiae deletion strains, locus YMR307W, strain GAS1, hits give low values 1.11 | S. cerevisiae deletion strains, locus YNL153C, strain GIM3, hits give low values 1.01 | S. cerevisiae deletion strains, locus YNL298W, strain CLA4 (second series), hits give low values 1.04 | S. cerevisiae deletion strains, locus YNL322C, strain KRE1, hits give low values 1 | S. cerevisiae deletion strains, locus YNR030W, strain Alg12, hits give low values 1.02 | S. cerevisiae deletion strains, locus YOL006C, strain TOP1, hits give low values 0.947 | S. cerevisiae deletion strains, locus YPL055C, strain LGE1, hits give low values 1.01 | S. cerevisiae deletion strains, locus YPL241C, strain CIN2, hits give low values 1.13 | S. cerevisiae deletion strains, locus YPR135W, strain CTF4, hits give low values 1.07 | S. cerevisiae strains, strain wild type, hits give low values 1.02
